14-3-3 PPI = alters human 14-3-3 gamma binding to Raf peptide | AID 422 | inhibition, % at 40 µM | FP, 14-3-3gamma / TMR-pS259-Raf peptide binding | P61981 | hit rate 0.19% among 160,000; in the data active = inhibition above about 30%
Target sequence (P61981 whole entry, looked up): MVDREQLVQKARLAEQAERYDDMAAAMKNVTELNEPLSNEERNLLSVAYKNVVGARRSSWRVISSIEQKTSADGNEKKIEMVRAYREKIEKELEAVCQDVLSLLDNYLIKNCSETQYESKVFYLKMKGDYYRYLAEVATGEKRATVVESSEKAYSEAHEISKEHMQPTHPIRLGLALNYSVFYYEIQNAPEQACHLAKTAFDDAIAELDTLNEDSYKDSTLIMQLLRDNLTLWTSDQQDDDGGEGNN
Of the large screens only hits and unclear results are named; the others gave an inactive call; ! = repeats disagree. This is one part of a sample in which hits are shown more often than they occur.

CCOC(=O)c1c(NC(=O)COc2cc(C)c(Cl)c(C)c2)sc(C)c1C	none
O=C(CC1C(=O)N(c2ccccc2)C(=S)N1CCc1ccc(F)cc1)Nc1ccc(F)cc1 (stereo not drawn)	none
O=C(NCc1ccccc1)c1cccc(C(=O)NCc2ccccc2)c1	none
CCOP(=O)(OCC)c1nc(-c2ccccc2Cl)oc1N1CCCCC1	none
Cc1cc(Br)c(O)c(C=Nc2ccc(N3CCOCC3)cc2)c1	none
CCOC(=O)C(=O)C(C#N)c1ccccc1 (stereo not drawn)	none
COc1ccccc1Nc1ncnc2c1c(-c1ccccc1)cn2-c1ccccc1	none
O=C(Cc1cccc(Cl)c1)c1ccc(O)cc1O	none
Cc1cccc(CCN=c2c([N+](=O)[O-])nn(-c3ccc4c(c3)OCCO4)n2O)c1	14-3-3 PPI 72
O=C(O)C1C2C=CC(C2)C1C(=O)NCC1CCCO1 (stereo not drawn)	none
O=C1c2ccccc2-c2c(Nc3ccccc3)c(=O)[nH]c3cccc1c23	14-3-3 PPI 91.7
Cc1c(C(=O)N(C)Cc2ccccc2)sc2ncnc(N(C)c3ccccc3)c12	none
Cc1cccc(C)c1N(C)S(=O)(=O)c1ccc2[nH]cc(C(=O)N3CCN(Cc4ccccc4)CC3)c(=O)c2c1	none
Nc1nc(N)nc(-c2ccccc2)n1	none
O=C1C2ON(c3ccccc3)C(c3cc(Br)ccc3O)C2C(=O)N1c1ccccc1 (stereo not drawn)	none
Cc1[nH]c(=O)[nH]c(=O)c1NCCO	none
OCC1OC(Nc2ccc(Cl)cc2)C(O)C(O)C1O (stereo not drawn)	none
CCSc1nnc2c(n1)OC(C1CC=C(C)CC1C)Nc1ccccc1-2 (stereo not drawn)	none
CCC(=O)N1c2ccccc2NC2=C(C(=O)CC(c3ccccc3)C2)C1c1ccc(C(=O)OC)cc1 (stereo not drawn)	none
COC(=O)C1=C(C)N(C)C(C)=C(C(=O)OC)C1c1ccsc1	none
CCOC(=O)Cn1cc(C(=O)C2CC2)c2ccccc21	none
COc1cc(C)c(C)cc1S(=O)(=O)N1CCCCC1c1cccnc1 (stereo not drawn)	14-3-3 PPI 31.3
O=C(O)c1ccccc1-c1ccccc1C(=O)Nc1ccc(-c2nc3ccccc3o2)cc1	none
O=c1[nH]cc(NCCO)c(=O)[nH]1	14-3-3 PPI 31
CC1CCN(S(=O)(=O)c2ccc3nc(-c4ccccn4)cc(C(=O)NCc4ccc5c(c4)OCO5)c3c2)CC1	none
O=C(CCCn1c(=O)[nH]c2ccc(Br)cc2c1=O)N1CCN(c2ccc([N+](=O)[O-])cc2)CC1	none
CCCCSc1nnc2c(n1)OC(c1cc(OC)c(OC)c(OC)c1)Nc1ccccc1-2 (stereo not drawn)	14-3-3 PPI 42
COc1ccc(-n2c(C=Cc3ccccc3F)nc3cc(OC)c(OC)cc3c2=O)cc1Cl	none
Cc1cccc(C(=O)N2N=C(C(F)(F)F)CC2(O)c2cccc([N+](=O)[O-])c2)c1 (stereo not drawn)	none
CCn1c2ccccc2c2nc3cc4ccccc4cc3nc21	14-3-3 PPI 116
O=C(C[n+]1ccc2ccccc2c1)c1ccc2c(c1)Cc1ccccc1-2	none
Cc1ccc(C)c(Cn2c(CCNC(=O)c3ccc(F)cc3)nc3ccccc32)c1	none
COc1ccc(-c2cc(C(F)(F)F)n3nc(C(=O)Nc4cccc(Cl)c4)cc3n2)cc1OC	none
O=C1Nc2cc(C(=O)N3CCOCC3)ccc2SC1N1CCCC1 (stereo not drawn)	none
Cc1cccc(N(CC(=O)NC2CCCCC2)S(=O)(=O)c2ccccc2)c1C	14-3-3 PPI 37.6
CCc1ccccc1N(C)S(=O)(=O)c1ccc2[nH]cc(C(=O)O)c(=O)c2c1	14-3-3 PPI 63
Cc1cc(N2CCOCC2)nc2ccc(NC(=O)CCC(=O)N3CCCC3)cc12	none
CC(=O)C(c1ccccc1)C(C#N)(C#N)C(C#N)C#N (stereo not drawn)	14-3-3 PPI 66.5
CCC1CCCCN1Cc1c(C)[nH]c2ccccc2c1=O (stereo not drawn)	none
CC1CN(c2ccc([N+](=O)[O-])cc2)CC(C)O1 (stereo not drawn)	none
O=[N+]([O-])c1nn(-c2ccc3c(c2)OCCO3)n(O)c1=NCCc1ccccc1	none
CC(C)c1ccc(NC(=O)CN(c2cc(C(F)(F)F)ccc2Cl)S(C)(=O)=O)cc1	none
CSc1nnc2c(n1)OC(c1ccc(OCC(=O)O)cc1)Nc1ccccc1-2 (stereo not drawn)	none
CN(Cc1ccccc1)C(C(=O)NC1CCCCC1)c1cc2c(cc1[N+](=O)[O-])OCO2 (stereo not drawn)	none
COC(=O)Cn1cc(C(=O)C2CC2)c2ccccc21	14-3-3 PPI 50
CCOC(=O)c1cnc2cc(C(F)(F)F)ccc2c1Nc1ccc(C)cc1Br	none
Cc1cccc(N(CC(=O)NC2CC3CCC2C3)S(=O)(=O)c2ccccc2)c1C (stereo not drawn)	none
O=C(CSc1oc(-c2cccs2)nc1S(=O)(=O)c1ccc(F)cc1)NC1CCCCC1	none
COC(=O)C1=C(C)N(C)C(C)=C(C(=O)OC)C1c1ccc(C(=O)OC)cc1	14-3-3 PPI 113
CCc1ccc(NC(=O)c2oc(=O)c3ccccc3c2-c2ccc(C)cc2)cc1	none
CCOc1cc(C2C3=C(CCCC3=O)N(CC)C3=C2C(=O)CCC3)cc(Br)c1O	14-3-3 PPI 41
O=C(NC1CCCCCCC1)C1CCCN(c2nc3ccccc3o2)C1 (stereo not drawn)	none
Cc1nc2nc(Cc3ccccc3)[nH]n2c(=O)c1Cl	none
Cc1ccc(NC(=O)CN2CCN(CC(=O)Nc3ccc(C)cc3)CC2)cc1	none
CCN(CC)S(=O)(=O)c1cc(C(=O)Nc2ccc(C(=O)O)cc2)ccc1C	none
O=C(Nc1c2c(nn1-c1cccc(Cl)c1)CS(=O)(=O)C2)c1cccc(C(F)(F)F)c1	none
CCOc1cc(C2C3=C(CCCC3=O)N(CC)C3=C2C(=O)CCC3)ccc1O	none
Clc1ccc2nc(NCc3ccccc3)nc(-c3ccccc3)c2c1	none
COc1ccc(C(=O)NCc2nc3ccccc3n2Cc2ccccc2F)cc1OC	none
CC(=O)OCc1cnc(C)c2oc(=Nc3ccc(OC(F)(F)F)cc3)c(C(=O)Nc3ccc(C)cc3)cc12	none
CCOC(=O)c1cc(-c2ccc(N(C)C)cc2)no1	none
Cc1ccc(C2=NC(C3CCCCC3)NC(c3ccccc3O)C2)cc1 (stereo not drawn)	none
Cn1ccnc1SCC(=O)c1ccc(Cl)cc1	none
COC(=O)C1=C(C)Nc2ncnn2C1c1ccc2ncccc2c1 (stereo not drawn)	none
COc1ccc2c3c(cccc13)OCC2=O	none
Cc1ccc(N=Cc2cc(Cl)cc([N+](=O)[O-])c2O)c(O)c1	none
COc1cc(OC)cc(C(=O)N2CCN(C(=O)c3ccncc3)CC2)c1	none
CC1(C)CC(=O)C=C(N2CCN(C3=CC(=O)CC(C)(C)C3)CC2)C1	none
CCc1ccc(NS(=O)(=O)c2ccc3[nH]cc(C(=O)NCc4ccccc4)c(=O)c3c2)cc1	none
OCC#CCSc1nc2ccccc2s1	none
O=C1CN(C(=O)COc2ccc3ccccc3c2)C(c2ccc(F)cc2)c2cc(Br)ccc2N1 (stereo not drawn)	none
COc1ccc2oc(=O)c(C(=O)C[n+]3ccc(N(C)C)cc3)cc2c1	14-3-3 PPI 40.7
Cc1c(Cl)c(C)c([N+](=O)[O-])c(O)c1C=Nc1cccc(C(=O)O)c1	none
O=C1c2ccccc2-c2c(NC3CCCCC3)c(=O)[nH]c3cccc1c23	14-3-3 PPI active
C[C@H](Cc1ccc(O)c(O)c1)[C@@H](C)Cc1ccc(O)c(O)c1	none
O=C(CSc1ccc(C(F)(F)F)cc1[N+](=O)[O-])Nc1ccc(Cl)cc1	none
COc1ccc(CCn2c(=S)[nH]c3cc(Cl)ccc3c2=O)cc1OC	none
Cc1cccc(C(=O)Nc2cccc(NC(=O)c3ccc(F)cc3)c2)c1	none
COc1cc(C(=O)NC(c2ccc(Cl)cc2)c2cc([N+](=O)[O-])c3cccnc3c2O)cc(OC)c1OC (stereo not drawn)	none
COc1ccc(C2C(C(=O)N3CCN(c4cccc(C)c4C)CC3)CCC(=O)N2c2cc(OC)c(OC)c(OC)c2)cc1 (stereo not drawn)	none
Cc1cc(C)nc(SCCSCc2ccc(Cl)cc2)n1	none
c1ccc(SCCN2CCOCC2)cc1	none

Bioassay records deposited in PubChem by Emory University Molecular Libraries Screening Center.
